# High-throughput results as filed in PubChem BioAssay.
# Shown are actives, neighbours in structure and some others; about 8.3% of the full set was active somewhere.
# HCV inh = blocks hepatitis C virus | Potency, µM (highest dose often 41.8 µM), without a hit: at the top dose activity change, negative = inhibition, usual class: inhibitors | Huh7.5.1 HCVcc-Cre infection, luciferase reporter, 44 h | actives 3.4% (n = 340,000); note: potency is the fitted concentration of half-maximal effect
#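 HCVcc-Cre virus at an moi near 0.5 was added right after compound to cells cultured 4 h from seeding (1,000 cells/well). Luciferase activity was determined 44 h later, 15 min after substrate addition at RT.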
# HCMV inh = blocks human cytomegalovirus replication; HFF cells, HCMV-luciferase reporter, 72 h; stronger effect = lower value; actives 4.5% (n = 410,000); AID 1259415; activity change, negative = inhibition, % at 57.5 µM; in the data active = activity change below about -60%; inconclusive = no clear call, values can overlap the other calls; inactive = above about -39%
#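 Steps: HFFs plated, 16 h 37C; compounds added; HCMV-luciferase added to MOI 1 PFU/cell; 72 h 37C; OneGlo reagent, 5 min room temperature; luminescence read, normalized to controls.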
# FMDV inh = antivirals against foot and mouth disease virus; actives 1.2% (n = 410,000); FMDV antiviral cell-based qHTS; Potency, µM (titrated, usually from 57.9 µM), without a hit: at the top dose activity change, negative = inhibition, hits mostly inhibitors; calls by dose curve; tested in HEK293T cells; note: read-out not given here; potency is the fitted concentration of half-maximal effect; nearly all actives have a fitted effect of over 45% in size
# FBPA Giardia inh = Giardia lamblia aldolase inhibition; Potency, µM (top dose mostly 59.6 µM), for the others: at the top dose activity, negative = inhibition, most hits filed as inhibitors; AID 2451; purified Giardia FBPA; actives 0.71% (n = 290,000); note: potency is the fitted concentration of half-maximal effect; nearly all actives have a fitted effect of over 55% in size
# Target sequence (A8B2U2 whole entry, looked up): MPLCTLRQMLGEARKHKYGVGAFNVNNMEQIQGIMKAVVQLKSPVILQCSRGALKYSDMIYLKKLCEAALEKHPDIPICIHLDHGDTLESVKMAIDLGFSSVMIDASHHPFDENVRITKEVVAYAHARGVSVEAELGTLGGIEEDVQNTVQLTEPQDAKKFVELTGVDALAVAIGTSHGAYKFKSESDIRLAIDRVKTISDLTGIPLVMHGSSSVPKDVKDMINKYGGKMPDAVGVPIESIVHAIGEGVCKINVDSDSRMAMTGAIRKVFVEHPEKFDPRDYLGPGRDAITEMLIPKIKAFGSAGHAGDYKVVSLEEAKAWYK
#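 Giardia FBPA (40 nM reagent) was preincubated 10 min at RT with compound (up to 57.5 uM final), then substrate plus GAPDH/TPI/NAD/arsenate coupling system with diaphorase/resazurin was added; resorufin fluorescence (525/598 nm) was read after 20 min.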
# LASV entry inh = blocks Lassa virus binding to or entry into cells; actives 1.2% (n = 300,000); Potency, µM (series often up to 37.9 µM), without a hit: at the highest dose activity change, negative = inhibition, actives largely listed as inhibitors; AID 540256; Lassa virus pseudotype entry inhibition, cell reporter; calls by dose curve; tested in HEK293 cells; note: potency is the fitted concentration of half-maximal effect; nearly all actives have a fitted effect of over 50% in size
# Marburg entry inh = blocks Marburg virus binding to or entry into cells | actives 1.8% (n = 300,000) | Potency, µM (series often up to 37.8 µM), for inactives: top-dose activity change, negative = inhibition, usual class: inhibitors | Marburg virus pseudotyped entry inhibition, cell reporter | AID 540276; calls by dose curve; tested in HEK293 cells; note: potency is the fitted concentration of half-maximal effect
# * marks the source's active call; other numbers are inactive results; ? = inconclusive; . = no result shown; ! = not active in a repeat; [ ] = another dose, or the depositor's remark. Unless noted, calls come from the whole dose curve; as a rule, active = well fitted curve in the direction sought with a large enough effect; inconclusive = small, poorly fitted or top-dose-only effect, or another doubt; inactive = no such curve, though single readings can be large; an effect the other way counts as inactive or inconclusive. % is set by controls: 0 for no effect and ±100 for the full control effect.
SMILES,HCV inh,HCMV inh,FMDV inh,FBPA Giardia inh,LASV entry inh,Marburg entry inh
COc1ccc(Cl)cc1NC(=O)CSc1c2c(nc3ccccc13)CCC2,.,-69.6*,?,.,3.8%[46.1 µM],-3.7%[46.1 µM]
Cc1cc(C)c2c(NC(=O)CCl)nn(C)c2n1,?,-110.2*,?,-1.1%,?,?
COc1ccc(CNC(=O)CN2C(=O)NC(C)(c3ccc(C(C)(C)C)cc3)C2=O)cc1 (centres undefined),-16.4%,-36.6,?,8.7%,-18.8%,?
CC(C)CON=C1C[C@@H](O)[C@@H](O)[C@@H]2[C@H]3C(=O)N(Cc4ccc5c(c4)OCO5)C(=O)[C@@H]3CC[C@@H]12,.,.,.,.,.,-29.9%[14.2 µM]
COc1ccc(-n2c(CCNC(=O)c3ccccc3C(F)(F)F)nnc2SC)cc1,.,.,0.1%,.,.,.
CC1(C)CC2CC(C)(CN2S(=O)(=O)c2ccc(C(=O)Nc3ccc(Cl)c(S(=O)(=O)N4CCOCC4)c3)cc2)C1 (centres undefined),?,-98.5*,?,-6.5%,?,3.55µM*
CCN(Cc1ccncc1)Cc1ccc2c(c1)CN(C(=O)c1ccccc1)CCO2,.,.,-2.3%,.,.,.
COc1ccc(C(=O)O/N=C/c2c(C(F)(F)F)nn(C)c2SCc2ccccc2Cl)cc1,?,-82.1*,-18.7%,-3.6%,?,?
CC(C)(C)OC(=O)NCc1ccc(CNC(=O)c2[nH]cnc2C(=O)NCC(=O)OCc2ccccc2)cc1,?,?,28.2µM*,-9.1%,.,.
COc1cc(OC)cc(-c2cc3nc(C)c(CCC(=O)NC(C)CCc4ccco4)c(C)n3n2)c1 (centres undefined),?,14.1,?,-8.3%,10.0%,?
C#CCn1c(=NC(=O)c2cccs2)sc2cccc(OC)c21,?,-97.7*,5.3%,2.6%,.,.
CC(C)COc1cccc(C(=O)Nc2ccc(N3CCOCC3)cc2N2CCOCC2)c1,7.94µM*,?,-27.5%,.,-10.8%,?
CC(=O)Nc1scc(-c2ccccc2)[n+]1-c1ccc(C)cc1,?,34.6,?,-1.0%,13.1%[46.1 µM],-15.3%[46.1 µM]
COc1ccc(C)cc1S(=O)(=O)N1CCC(C(=O)NCCC2=CCCCC2)CC1,-8.9%,40.5,-7.1%,-0.7%,-3.8%,-14.9%
Cc1noc(-c2ccccc2)c1-c1ccccc1[N+](=O)[O-],.,-100.5*,.,.,.,.
CCOC(=O)OC[C@H]1O[C@H](c2cc(C)cc(C)c2)C=C[C@H]1OC(=O)OCC,.,.,.,.,.,1.9%[14.2 µM]
Cc1noc(C)c1C(=O)N1CCC[C@@]2(CCN(c3ccccn3)C2)C1,.,.,-1.6%,-5.2%,.,.
c1csc(CNc2ncncc2-c2ccc3c(c2)OCO3)c1,.,.,-3.8%,-4.3%,.,.
Cc1cccc(OCC(=O)Nc2ccncc2)c1C,?,-83.5*,-14.6%,10.6%,?,?
Cc1cnc(-n2ncc(C(=O)NCCc3ccncc3)c2-c2cccs2)nc1-c1ccc(F)cc1,.,.,-6.2%,.,.,.
O=C(NCc1ccccn1)c1cc(-c2ccccc2Cl)nc2ccccc12,-17.6%,21.9,-14.5%,0.3%,-4.1%,-14.7%
COc1ccccc1NS(=O)(=O)c1cc(NC(=O)c2ccncc2)ccc1N1CCOCC1,?,-30.3,51.7%,2.5%,-23.9%,-2.8%
Cc1ccc(N2C(=O)c3cccc([N+](=O)[O-])c3C2=O)cc1C,12.9%,-34.2,-6.8%,-0.2%,2.2%,-5.1%[46.1 µM]
Cc1cccc(NC(=S)N/N=C/c2c[nH]c3ccccc23)c1,10µM*,5.0,-1.7%,6.6%,?,?
O=C1CC(c2ccccc2)Sc2nc3ccccc3n21 (centres undefined),4.9%,-3.7,-2.8%,-1.3%,-25.7%,?
SMILES,HCV inh,HCMV inh,FMDV inh,FBPA Giardia inh,LASV entry inh,Marburg entry inh
COc1cccc(/C=N\NC(=O)c2ccc(Cn3cc(Br)c([N+](=O)[O-])n3)o2)c1O,2.82µM*,-81.1*,10.0%,7.7%,6.31µM*,3.98µM*
O=C(NCc1ccccc1F)Nc1nnc([C@H]2C[C@H](O)[C@@H](CO)O2)s1,.,-93.1*,-9.0%,.,.,.
CCn1c(=O)c2cc(C(=O)NCCN(C)C)sc2c2ccccc21,10µM*,2.1,-3.5%,2.1%,?,7.08µM*
CCc1sc(C(=O)Nc2ccccc2N2CCOCC2)cc1C,?,-75.4*,-11.1%,-1.6%,-14.2%[46.1 µM],-25.6%[46.1 µM]
COC(=O)C1=C(C)N=C2SC(C)C(=O)N2C1c1ccc(C(=O)OC)cc1 (centres undefined),-8.7%,-87.6*,10.1%,9.7%,-1.2%,?
O=C1CCCC=C1[C@H](CCc1ccccc1)OC(=O)c1ccc(Br)cc1,.,.,.,0.1%[12.9 µM],.,?
COc1ccc(NC(=O)CCCSc2ccccc2)cc1S(N)(=O)=O,-4.7%,?,26.9%,-1.9%,-14.6%,0.8%[46.1 µM]
CCN(CC(=O)NCc1ccc(F)cc1)C(=O)CN1CCN(c2cc(Cl)ccc2C)CC1,6.31µM*,38.0,?,-4.7%,-0.7%,-23.4%[46.1 µM]
FC(F)(F)c1cc(Cl)c2nc(-c3ccco3)c(Cc3ccccc3C(F)(F)F)n2c1,.,-66.0*,?,.,.,.
Cc1cc(Cl)ccc1OCC(=O)Nc1ccncc1,12.6µM*,-60.5*,-20.4%,-1.1%,.,.
Cc1nn(Cc2ccccc2)c(Cl)c1C(=O)OCC(=O)Nc1cccc2ccccc12,-21.1%,-16.0,-10.8%,-0.9%,7.8%,?
COc1cc2c(=O)n(Cc3ccco3)c(=O)n(CC(=O)Nc3ccc(F)cc3)c2cc1OC,.,11.6,9.9%,.,-8.1%[46.1 µM],-10.0%[46.1 µM]
COc1cccc(OC)c1OC[C@H](C)CNC[C@@H]1CCCO1,.,.,.,.,.,-13.3%
O=C(Nc1ccc(N2CCCCC2)c(S(=O)(=O)Nc2ccccc2Cl)c1)c1cccnc1,12.6µM*,-29.3,-5.6%,.,-23.2%,?
O=C(Nc1ccc(-c2noc(-c3ccccc3F)n2)cc1)c1cccs1,-18.8%,24.4,28.8%,4.8%,6.7%,-24.0%
Cc1ccc(C)c(N2CCN(C(=O)c3c4c(nc5ccccc35)C(=O)N(C3CCCCC3)C4)CC2)c1,.,41.6,-21.7%,.,19.3%[46.1 µM],.
CCn1c(C)cc(C(=O)CN2C(=O)c3ccccc3S2(=O)=O)c1C,-17.9%,?,?,.,1.41µM*,?
Cc1nc2c(c(SCC(=O)Nc3ccccc3C(F)(F)F)n1)CCC2,.,?,0.0%,.,?,10.3%[46.1 µM]
COc1ccc(C2CC(c3ccccc3)Oc3cc4c(cc32)OCO4)cc1 (centres undefined),.,.,.,15.8µM*!,.,.
COc1ccccc1CCNC(=O)c1cc(-c2ccccn2)nc2ccc(Br)cc12,.,.,.,14.1%,.,.
COC(=O)c1cc(NS(=O)(=O)c2ccc3c(c2)OCCO3)ccc1Cl,.,-5.8,58.4%,.,1.1%[46.1 µM],11.0%[46.1 µM]
NC(=O)c1nsc(C(=O)N(c2cccc(O)c2)C(C(=O)NC2CCCC2)c2ccc(Cl)cc2)c1N (centres undefined),-19.1%,-6.4,-28.5%,-4.6%,-14.9%,0.8%[46.1 µM]
